Rows were chosen to be rich in hits. Some 7.4% of all compounds tested hit in one or more screens of this group.
M1 antag: antagonists of rat M1 muscarinic receptor; 64,000 compounds, 3.4% hits; Muscarinic acetylcholine receptor M1 (Rattus norvegicus), P08482; B-score at 10 µM; CHO-M1 cells, Fluo-4 calcium, ACh EC80 antagonist mode; active compounds read low;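 active = calcium fluorescence response, raw or row-and-column corrected B-score, differing from the plate sample mean either way at a set confidence level, mostly lower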
FXIa inh mix: FXIa protease inhibitors in compound pools, primary screen, biochemical, 10-compound mixtures; Coagulation factor XI (Homo sapiens), P03951; 62,000 compounds, 0.19% hits; AID 680, 2007; inhibition, % at 5 µM; purified FXIa, fluorogenic substrate, pooled mixtures;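 also: each value is inhibition by a whole ten-compound pool holding the compound; 0% = enzyme with no mixture and 100% = wells lacking enzyme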
D1 allo mod: D1 CRE-luciferase signal change, two-sided – cell-based, HEK293 D1, dopamine EC30, D1 allosteric modulator project, primary screen; D(1A) dopamine receptor (Homo sapiens), P21728; dopamine EC30 potentiation; actives deviate in either direction; B-score at 10 µM; 58,000 compounds, 5.9% hits; AID 641, 2007;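 active = luminescence count or its row- and column-corrected plate score outside the 99.7% band of the plate's sample wells, on either side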
DAT uptake mod: changed hDAT dopamine uptake under cocaine IC80, either direction, primary screen, cocaine antagonist project, cell-based, LLC-PK1 hDAT, [14C]-dopamine uptake, MLSMR | Sodium-dependent dopamine transporter (Homo sapiens), Q01959 | LLC-PK1 hDAT cells, [14C]-dopamine uptake with cocaine IC80; actives deviate in either direction | B-score at 10 µM | 110,000 compounds, 1.3% hits | AID 449768, 2010;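 active = Z score or B-score, a plate-position-corrected score, falls beyond the plate's 99.7% confidence bounds, in either direction; inactive = both scores lie inside the 99.7% bounds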;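 also: scored against the spread of the other compound wells on the same plate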
Target sequence (Q01959 whole entry, looked up): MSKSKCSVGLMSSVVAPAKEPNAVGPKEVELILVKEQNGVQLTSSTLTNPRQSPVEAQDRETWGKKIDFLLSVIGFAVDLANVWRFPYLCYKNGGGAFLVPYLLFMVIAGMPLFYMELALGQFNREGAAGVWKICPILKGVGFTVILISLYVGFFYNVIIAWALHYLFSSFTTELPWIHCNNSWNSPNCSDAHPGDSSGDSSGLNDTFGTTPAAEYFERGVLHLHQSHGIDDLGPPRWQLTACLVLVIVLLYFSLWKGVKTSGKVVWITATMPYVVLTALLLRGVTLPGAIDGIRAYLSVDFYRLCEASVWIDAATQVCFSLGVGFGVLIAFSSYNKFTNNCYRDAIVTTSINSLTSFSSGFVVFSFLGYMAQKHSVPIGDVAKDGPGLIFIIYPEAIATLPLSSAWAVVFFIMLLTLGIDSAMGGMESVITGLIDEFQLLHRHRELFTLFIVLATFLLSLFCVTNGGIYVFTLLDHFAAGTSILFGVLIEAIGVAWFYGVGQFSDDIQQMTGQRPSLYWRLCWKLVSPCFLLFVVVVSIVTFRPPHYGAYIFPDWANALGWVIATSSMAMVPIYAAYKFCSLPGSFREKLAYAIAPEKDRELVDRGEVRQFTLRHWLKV
M1 ag: M1 muscarinic receptor agonists, primary screen, CHO-M1 cells, Fluo-4 calcium, agonist mode | Muscarinic acetylcholine receptor M1 | Fluo-4 calcium fluorescence; active compounds read high | B-score at 10 µM | 64,000 compounds, 3% hits | AID 626, 2007;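 active = fluorescence rise, raw or as B-score row- and column-corrected plate score, outside the 99.7% band of its plate's samples, either direction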
FXIIa mix inh: human factor XIIa inhibitors, primary screen, biochemical, pooled compound mixtures, fluorogenic substrate. purified FXIIa. inhibition, % at 5 µM. Coagulation factor XII (Homo sapiens), P00748. 62,000 compounds, 0.2% hits;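 also: 0% = enzyme without compound and 100% = no enzyme blank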
D1 PAM confirm: D1 receptor positive allosteric modulators, retest, confirmation, cell-based, HEK293 D1, CRE-luciferase, duplicate; 2,200 compounds, 88% hits; shares compounds with D1 allo mod; luminescence at 10 µM; dopamine EC30 potentiation; active compounds read high;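 active = luminescence in either of two replicates above the same-plate mean plus 3 SD of the low-dose dopamine control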
D1 no dopamine: D1 receptor agonism without dopamine, confirmation, mechanism study for D1 allosteric modulator project, cell-based, HEK293 D1, CRE-luciferase, secondary assay 1 | luminescence at 10 µM | 1,900 compounds, 0.8% hits | AID 646, 2007 | shares compounds with D1 allo mod | luminescence, no dopamine; active compounds read high; in the data active = luminescence above about 3900
Isoprot counter: counter-screen for D1 modulators: isoproterenol response in HEK293 cells; shares compounds with D1 allo mod; HEK293 D1 CRE-luciferase, isoproterenol EC30 counter-screen; calls only at 10 µM; 2,200 compounds, 63% hits;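 active = luminescence in either replicate above plate mean of wells with a partly effective reference agonist dose plus 3 SD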;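 also: isoproterenol raises cAMP through native beta-adrenoceptor Gs so signal bypasses D1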
The depositor's hits bear a star; i = inactive; . = no result shown; + = active, no number. Rule as the data show it, unless noted: active = inhibition above about 20% (passing the limit was not always enough); inactive = the rest.

SMILES | M1 antag | FXIa inh mix | D1 allo mod | DAT uptake mod | M1 ag | FXIIa mix inh | D1 PAM confirm | D1 no dopamine | Isoprot counter
COc1cc(CN2CCC(C(=O)NC3CCCC3)CC2)cc(OC)c1O | -0.83 | 5 | 1.2 | -0.41 | 0.058 | 4 | . | . | .
C=CCNc1nc2c3ccccc3n(C(C)=O)c2s1 | 0.65 | 5 | 6.2* | 0.63 | 0.57 | 10 | 7816* | 1416 | +
CC(=O)c1cc(C#N)c(SCC(=O)OC(C)(C)C)nc1C | 0.0098 | 3 | 3.4* | 0.11 | -0.72 | -4 | 10808* | 1660 | i
CCCC(=O)Nc1cc2c(cc1C(=O)c1ccccc1)OCCO2 | -0.094 | 4 | 6.3* | -0.029 | 0.2 | 2 | 13204* | 1668 | +
CCOC(=O)c1nn(-c2ccccc2)c(C(=O)OCC)c1N | 0.58 | -4 | 11* | 0.18 | 0.054 | 10 | 15940* | 1480 | +
O=C(Cn1cnc2c(nnn2Cc2ccc(F)cc2)c1=O)N1CCN(c2ccccc2)CC1 | 0.21 | -4 | 0.29 | . | -4 | 11 | . | . | .
CN1C(=O)CC(N2CCN(C(c3ccccc3)c3ccccc3)CC2)C1=O (configuration not stated) | -0.0053 | 3 | -0.6 | -1 | -0.88 | -12 | . | . | .
Cn1cnc2c1c(=O)n(Cc1cccc(Br)c1)c(=O)n2C | 0.11 | 2 | 11* | 0.028 | 0.42 | 4 | 12308* | 1656 | +
COc1ccc(Cn2c(CCCO)nc3ccccc32)cc1OC | 0.056 | 5 | 14* | -0.2 | 0.1 | 6 | 15968* | 1476 | +
Cc1ccc(-n2c(SCC(=O)OC(C)C)nnc2-c2cnccn2)cc1 | 0.62 | -36 | 4.6* | 0.00012 | 0.2 | -38 | 8068* | 1636 | i
CN(C)C(=O)CSc1nc(SCC(=O)N(C)C)n(-c2ccccc2)n1 | 0.24 | 12 | 0.18 | -0.75 | 0.78 | 9 | . | . | .
COc1ccc(-c2csc(/C(C#N)=C(\O)CSc3nccn3C)n2)cc1OC | 0.95 | 4 | 19* | 0.23 | 1.1 | 3 | 18552* | 1616 | +
CCN(CCNC(=O)CN(C)S(=O)(=O)c1cccc2nsnc12)c1ccccc1 | . | . | . | 1.2 | . | . | . | . | .
O=C(NC1CCCCC1)c1cnn2c(C(F)(F)F)cc(-c3ccco3)nc12 | -1.4 | 5 | 5.3* | -0.81 | 1.1 | 5 | 6744* | 1356 | +
Cc1cc(C)n(CC(=O)c2ccccc2)c(=O)c1C#N | 0.14 | . | -0.84 | 0.037 | 0.63 | . | . | . | .
CC(=O)N1CCN=C1SCc1cccc(C(F)(F)F)c1 | 0.65 | 2 | 4.9* | 0.42 | 0.17 | 1 | 10200* | 1640 | +
O=C(Cc1c(F)c(F)c(F)c(F)c1F)OC12CC3CC(C1)C(=O)C(C3)C2 | -1.7 | -4 | 1.2 | 0.37 | -0.83 | 10 | . | . | .
CCNS(=O)(=O)c1ccc2nc(NC(=O)c3cccnc3)sc2c1 | 0.11 | 3 | 1.1 | -0.99 | -0.0009 | -3 | . | . | .
CC(C)N1CCc2c(sc(N)c2C#N)C1 | 0.084 | . | -0.38 | 0.87 | 13 | . | . | . | .
Cc1ccc(NC(=O)CC2SC3=NCCN3C2=O)cc1 (configuration not stated) | -1.4 | 6 | 5.5* | 1 | 0.023 | 11 | 6908 | . | i
CCOc1ncccc1C(=O)OCc1ccc(C(=O)OC)o1 | -0.031 | 6 | 8* | 0.098 | 0.13 | -3 | 16096* | 1680 | +
Cc1cc(N2C(=O)C3C4c5ccccc5C(c5ccccc54)C3C2=O)no1 (configuration not stated) | -0.19 | 4 | -0.95 | -0.039 | 2.2 | 7 | . | . | .
Cc1cccc(N(C(=O)CCC(=O)Nc2cc(C)on2)C(C(=O)NC2CCCC2)c2ccncc2)c1 (configuration not stated) | 1.7 | 3 | -0.053 | 0.14 | -0.03 | 2 | . | . | .
O=C(O)C1CC(=O)N(c2ccc(F)c(F)c2)C1 (configuration not stated) | -0.077 | 3 | -0.37 | 0.024 | -0.67 | 0 | . | . | .
COC(=O)c1ccccc1NC(=O)C1CCN(S(=O)(=O)c2cc(C)ccc2OC)CC1 | 0.41 | 14 | 17* | 1.9 | 1.3 | 10 | 16104* | 1660 | +
SMILES | M1 antag | FXIa inh mix | D1 allo mod | DAT uptake mod | M1 ag | FXIIa mix inh | D1 PAM confirm | D1 no dopamine | Isoprot counter
COc1cc(C(=O)NCCC(=O)NCCN2CCCCCC2)cc(OC)c1OC | 0.079 | 4 | -0.54 | 0.0092 | -0.049 | 10 | . | . | .
CCCCn1c(SCC(N)=O)nnc1-c1cc(OC)c(OC)c(OC)c1 | 0.56 | -1 | -0.89 | 0.21 | -0.063 | 5 | . | . | .
C=CCSc1nc2c(c(=O)[nH]c(=O)n2C)n1C/C=C(/C)Cl | -0.57 | 7 | 19* | -1.5 | -0.6 | 7 | 20956* | . | +
COc1ccc(C(=O)/C=C(/C)N(C)C)cc1 | . | . | . | 0.39 | . | . | . | . | .
CCOc1ccc(Br)cc1-c1noc(-c2cccs2)n1 | 0.095 | -2 | 6.7* | -0.3 | -1.3 | 7 | 22604* | 1692 | +
Cc1ccc(-c2cc(-c3ccc(C)o3)nc(N)c2C#N)cc1 | 0.48 | 2 | 7.3* | 0.43 | -1.7 | -1 | 8668* | 1764 | i
CCOC(=O)CC1C(=O)NCCN1C(=O)c1cccc(C(F)(F)F)c1 (configuration not stated) | . | . | . | -0.51 | . | . | . | . | .
CCN(CC)S(=O)(=O)c1ccc2nnn(OCC(=O)Nc3cccc(C#N)c3)c2c1 | -0.51 | -2 | -0.065 | 0.33 | -0.4 | 6 | . | . | .
N#CC1=C(N)S[C@H](C(=O)C23CC4CC(CC(C4)C2)C3)[C@H]1c1ccncc1 | -0.095 | 7 | 12* | -0.091 | -0.22 | 6 | 12784* | 1676 | +
CC(=O)c1cc(C#N)c(SCCC(C)C)nc1C | -0.92 | 5 | 3.3 | -0.036 | 0.43 | 3 | . | . | .
CN(C)C(CNC(=O)c1cccnc1Sc1ccccc1)c1ccco1 (configuration not stated) | 0.44 | 2 | 6.6* | -0.016 | 0.72 | 4 | 8824* | . | +
CCC(C(=O)Nc1cc(C)nn1-c1nc(C)cc(C)n1)c1ccccc1 (configuration not stated) | 0.28 | -1 | 9.9* | -0.2 | 1.2 | 20 | 12296* | . | +
CN(Cc1ccccc1)Cc1nc2c(c(=O)n(C)c(=O)n2C)n1CCc1ccccc1 | 0.71 | . | 0.39 | 0.22 | 0.83 | . | . | . | .

Assay outcomes deposited in PubChem by several laboratories.
